# Compound activity from PubChem BioAssay.
# Compounds with a hit are over-represented: about 13% of the library has one in this group of screens.
# HCMV antiviral: human cytomegalovirus inhibition | AID 1259415 | activity change, negative = inhibition, % at 57.5 µM | HFF cells, HCMV-luciferase reporter, 72 h; stronger effect = lower value | actives 4.5% (n = 410,000); in the data active = activity change below about -60%; inconclusive = no clear call, values can overlap the other calls; inactive = above about -39%
#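 HFF cells seeded 16 h at 37C, treated with compounds, infected with luciferase-reporter HCMV at MOI 1 PFU/cell; luciferase read at 72 h post infection, normalized to buffer-only and Salinomycin controls.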
# Pf growth 48h: inhibits P. falciparum growth in the first generation, 48 h | P. falciparum luciferase growth in erythrocytes, 48 h | Potency, µM (series often up to 28.7 µM), for inactives: at the top dose activity change, negative = inhibition, usual class: inhibitors | actives 5.9% (n = 310,000) | AID 504832; note: potency is the fitted concentration of half-maximal effect
#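 Luciferase-expressing P. falciparum in infected erythrocytes (2% hematocrit, 0.1% parasitemia final) in RPMI 1640/0.5% Albumax were exposed to compound for 48 hours at 37 C, 5% CO2; growth read as luminescence.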
# Pf growth 96h: inhibits malaria parasite growth, 96 h. AID 504834. Potency, µM (doses to about 28.7 µM), for the others: at the highest dose activity change, negative = inhibition, usual class: inhibitors. actives 6.9% (n = 320,000). P. falciparum luciferase reporter growth, 96 h; note: potency is the fitted concentration of half-maximal effect
#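 Parasite growth measured via integrated firefly luciferase reporter in P. falciparum. Infected erythrocytes at 2% hematocrit, 0.05% parasitemia final were treated 96 hours at 37 C under 5% CO2, and luminescence was read.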
# HCV inh: HCV inhibition; Huh7.5.1 HCVcc-Cre infection, luciferase reporter, 44 h; Potency, µM (top dose mostly 41.8 µM), for inactives: at the highest dose activity change, negative = inhibition, hits mostly inhibitors; actives 3.4% (n = 340,000); AID 651820; note: potency is the fitted concentration of half-maximal effect
#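 Luciferase read-out (15 sec integration) after a 15 min room-temperature substrate step quantifies HCVcc-Cre infection. Cells, 1,000 per well, had compound added 4 h post-plating, then virus at ~0.5 moi, and were cultured 44 h.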
# The depositor's hits bear a star; ? = inconclusive; . = no result shown; ! = not active in a repeat; [ ] = dose if it differs, or a comment. Unless noted, calls come from the whole dose curve; as a rule, active = well fitted inhibition curve with a large enough effect; inconclusive = small, poorly fitted or top-dose-only effect, or another doubt; inactive = no such curve, though single readings can be large or run the other way. % is set by controls: 0 for no effect and ±100 for the full control effect.
SMILES,HCMV antiviral,Pf growth 48h,Pf growth 96h,HCV inh
Cc1ccc(C)c(NS(=O)(=O)c2ccc(-c3cnc(C4CC4)o3)cc2)c1,-82*,?,?,?
Cc1cc(-c2ccc([N+](=O)[O-])cc2)nc2ccccc12,46,48%,118%,-7%
Cc1cccn2c(=O)c(/C=C(\C#N)C(N)=O)c(N3CCN(c4cccc(Cl)c4)CC3)nc12,-39,?,9.3µM*,-11%
Cc1ccc(NCSc2ccc(Cl)cc2)cc1,52,.,.,10µM*
CCOc1ccc(N2C(=O)CSC2=S)cc1,18,-2%,13µM*,1%
Cc1cc[n+](-c2[nH]c(=O)sc2/C=N/NC([S-])=Nc2ccccc2)cc1,-61*,-5%,9%,?
O=C(Cn1c(O)c(/C=C2\C=Nc3ccccc32)sc1=O)N1CCOCC1,-25,-3%,-6%,?
COc1ccc(CCNC(=O)C2CCN(c3ncnc4c3nc3n4CCCCC3)CC2)c(OC)c1,32,.,.,.
Cc1cccn2c(=O)c(/C=C(\C#N)C(N)=O)c(N3CCN(Cc4ccc5c(c4)OCO5)CC3)nc12,-80*,9.3µM*,10µM*,?
O=C(CCN1C(=O)C2CC=CCC2C1=O)OCC(=O)c1ccc(F)cc1 (stereo not drawn),-76*,.,.,4%
CCS(=O)(=O)N1CCN=C1SCc1cccc(F)c1,-60*,-7%,-6%,30%
COc1cc(C(=O)NNC(=O)COc2ccc(C)cc2)ccc1OCC(=O)N1CCOCC1,-34,-13%,-21%,-6%
CCOc1ccccc1/C=C(/NC(=O)c1ccccc1)C(=O)NC(C)c1ccccc1 (stereo not drawn),-30,5%,10µM*,-10%
Cc1onc(-c2ccccc2Cl)c1C(=O)Nc1ccc(-c2cn3cccnc3n2)cc1,.,10µM*,?,.
CC(C)C[C@H]1C(=O)N2CCCC2[C@]2(O)O[C@](NC(=O)[C@@H]3C=C4c5cccc6[nH]cc(c56)CC4N(C)C3)(C(C)C)C(=O)N12 (stereo partly drawn),.,2.6µM*,2.3µM*,?
N#C/C(=C\c1c(Cl)cccc1Cl)c1nc2ccccc2[nH]1,-70*,8.3µM*,8.3µM*,-26%
COc1ccc(NC(=O)Cn2c(=O)n(CCc3ccccc3)c(=O)c3sc4ccccc4c32)cc1,31,.,.,.
CCOc1cc(N2CCOCC2)c(OCC)cc1NC(=O)COc1cccc(CC)c1,-36,10µM*,?,10µM*
C=Cc1ccc(CN2C(=O)N(c3cccc(Cl)c3)S(=O)(=O)c3ccccc32)cc1,0,.,.,.
COc1ccc(C2N(c3cc(C)on3)C(=O)C3CCCN32)cc1 (stereo not drawn),4,-32%[1.15 µM],3.3µM*,-5%
CCCCn1cnc2c([nH]c3cc(OC)ccc32)c1=O,76,-11%,-19%,?
Cc1ccc(-c2cnc(-c3ccncc3)o2)cc1,51,-14%,.,?
COc1ccc(-c2c(C)c3ccc(O)c(CN4CCC(C)CC4)c3oc2=O)cc1OC,6,.,.,.
COc1ccc(CC(N)c2csc(NC(=O)C(c3ccccc3)c3ccccc3)n2)cc1 (stereo not drawn),-65*,.,.,.
Cc1cc2c(cc1C)-n1nnnc1C(N(C)Cc1ccccc1)C(=O)N2 (stereo not drawn),-10,.,.,.
SMILES,HCMV antiviral,Pf growth 48h,Pf growth 96h,HCV inh
NC(=O)CC[C@@H]1NC(=O)[C@H](Cc2ccccc2)NC(=O)[C@H](Cc2ccc(O)cc2)NC(=O)[C@@H](N)CSSC[C@@H](C(=O)N2CCC[C@H]2C(=O)N[C@@H](CCCN=C(N)N)C(=O)NCC(N)=O)NC(=O)[C@H](CC(N)=O)NC1=O,.,?,12µM*!,-11%[8.37 µM]
Cc1ccc(S(=O)(=O)N2CCN(c3nc4ccccc4nc3-n3nc(C)cc3C)CC2)cc1,-16,10µM*,17%,?
CC(C)NC(=O)CSc1nc(Cc2cccs2)nc2ccccc12,-81*,?,?,-26%
COc1ccccc1NC(=O)N(CCCN1CCOCC1)Cc1cc2cc3c(cc2[nH]c1=O)OCO3,-9,-14%,8.3µM*,7%
COc1ccc(OC)c(/C=N/NC(=O)c2ccc3nc[nH]c3c2)c1,39,38%,39%,0%
COCCOC(=O)C1=C(N)Oc2c(oc(CO)cc2=O)C1c1c(F)cccc1Cl (stereo not drawn),13,.,4.7µM*,0%
COc1ccccc1N=C1SC(C(=O)Nc2ccccc2OC)CC(=O)N1C (stereo not drawn),-17,.,.,.
Cc1cc(C(=O)COc2cccnc2[N+](=O)[O-])c(C)n1-c1ccccc1,-99*,50%,64%,-8%
CCOC(=O)c1ccccc1NC(=O)c1cn(CC(C)C)c(=O)c2cc(OC)c(OC)cc12,-2,.,.,.
Cc1cc(NC(=O)c2ccc([N+](=O)[O-])cc2Cl)ccc1NC(=O)c1ccco1,32,10%,?,7.9µM*
O=C(c1cnn2c(C(F)F)cc(-c3ccccc3)nc12)N1CCN(Cc2ccc3c(c2)OCO3)CC1,-25,4.7µM*,?,11µM*
CN(CC(=O)O)c1ccc(S(=O)(=O)N2CCOCC2)cc1[N+](=O)[O-],-35,2.6µM*,95%,10%
Cc1cccn2c(=O)c3cc(C(=O)NCCC4=CCCCC4)n(C)c3nc12,-4,?,?,-8%
NC(=O)C1(N2CCCCC2)CCN(C(=S)Nc2cc(F)cc(F)c2)CC1,-64*,-15%,19%,-1%
CN(C)C(=O)Oc1c(Cl)cc(Cl)c2ccccc12,-71*,.,-29%,-8%
CC(=O)c1cn(Cc2ccccc2F)c2ccccc12,-79*,?,-6%,?
CCOc1ccc2nc(N(CCCN(C)C)C(=O)c3ccc4c(c3)CCCC4)sc2c1,-40,?,5.9µM*,?
O=c1[nH]c(-[n+]2ccccc2)c(/C=N/NC([S-])=Nc2ccccc2)s1,22,69%,123%,3%
O=c1cc(-c2ccccc2)n2c(SCc3cccc([N+](=O)[O-])c3)nnc2[nH]1,-40,.,.,.
CCN(CC)CC(=O)N1c2ccccc2CCc2ccc(NC(=O)c3cc(OC)c(OC)c(OC)c3)cc21,4,12µM*,9.3µM*,-26%
Cc1ccc(-n2nnnc2CN2CCCCC2)cc1,-27,-13%,2.1µM*,-3%
COC(=O)C1=C(C)NC(C)=C(C(=O)OC)C1c1ccc(-c2cccc([N+](=O)[O-])c2)o1,70,?,?,?
CCN(CC)CCN(Cc1cc2cc(C)ccc2[nH]c1=O)C(=S)NCc1ccco1,?,6.6µM*,?,?
CCn1c(SCC(=O)c2ccccc2)nnc1-c1cccs1,3,116%,63%,4%
COc1ccc(/C=C/c2nc3ccccc3c(=O)n2-c2cccc(C(F)(F)F)c2)cc1,28,.,.,.
CC(C(=O)Nc1ccc(OCc2ccccc2)cc1)N1CCCC1 (stereo not drawn),-35,76%,0%,?
COc1ccc(N2CCN(CCCNC(=O)c3nnc(Cc4ccc(F)cc4)o3)CC2)cc1,-23,.,.,.
CC1=C(C(=O)Nc2ccccc2)C(c2ccncc2)C(C#N)=C(SCC(=O)Nc2ccccc2)N1 (stereo not drawn),-11,.,60%,-21%
